# In PubChem BioAssay (NCATS):
# Unmarked numbers belong to inactive results. Results filed as inconclusive are left out. A call without a number means that no potency is given here. Calls of active or inactive are those of the source. Unless noted, the call rests on the fitted dose curve; in most records, active means well fitted curve in the direction sought with a large enough effect; inconclusive means small, poorly fitted or top-dose-only effect, or another doubt; inactive means no such curve, though single readings can be large; an effect the other way counts as inactive or inconclusive.
# Columns and labels:
# [1] = molecular target: Cytochrome P450 3A4 (Homo sapiens) (UniProt P08684); test: qHTS Assay for Inhibitors and Substrates of Cytochrome P450 3A4 (AID 884); further: series mostly up to about 57 µM; nearly all actives have a fitted effect of over 50% in size
# In short: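 Luminescent readout of luciferin produced by CYP3A4 (20 nM) dealkylation of Luciferin-PPXE, 25 uM (its KM). NADPH-driven reaction ran 60 min at RT after 10 min compound preincubation; data scaled to 57 uM ketoconazole as 100% inhibition.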
# [2] = Confirmation and Secondary Assay for Modulators of Hemoglobin Beta Chain Splicing at IVS2 654 locus (AID 910);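 further: HeLa cells stably carrying EGFP split by mutant beta-globin IVS2-654 intron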
# In short: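 HeLa cells stably expressing EGFP interrupted by β-globin IVS2-654 intron, seeded overnight in Opti-MEM/2% FCS, then treated 2 days at 37 °C. Restored splicing read as total peak GFP intensity per well by laser scanning cytometry (488 nm excitation, 500–520 nm emission); 500 nM antisense PNA as control.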
# [3] = molecular target: Cytochrome P450 2C9 (Homo sapiens) (UniProt P11712); test: qHTS Assay for Inhibitors and Substrates of Cytochrome P450 2C9 (AID 883); further: nearly all actives have a fitted effect of over 60% in size
# In short: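 Human CYP2C9 (10nM) with Luciferin-H at 100uM (its KM) in 25mM KPO4; compound preincubated 10 min at 37C, then NADPH regeneration for 60 min at 37C. Luciferin read by luminescence after detection reagent; normalized to 57uM sulphaphenazole as full inhibition.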
# [4] = molecular target: Cytochrome P450 2D6 (Homo sapiens) (UniProt P10635); test: qHTS Assay for Inhibitors and Substrates of Cytochrome P450 2D6 (AID 891); further: nearly all actives have a fitted effect of over 60% in size; further: potency means the concentration at half of the fitted maximal effect
# In short: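 Luminescent read-out of luciferin formed by 5 nM human CYP2D6 demethylating 30 uM Luciferin-ME EGE (Km level) over 60 min at room temperature after NADPH regeneration addition. Data normalized to full inhibition by 1.43 uM quinidine.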
# [5] = Cellular Toxicity (caspase-3) Renal Proximal Tubule (AID 667); conditions: Potency: caspase-3 activation;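 further: cells exposed to compound for 16 hours at 37 °C before detection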; further: potency means the concentration at half of the fitted maximal effect
# In short: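 In qHTS format, rat primary proximal tubule cells seeded at 1000 per well are exposed to compounds for 16 hours at 37 °C. An increase in Caspase-Glo 3/7 luminescence indicates caspase activation.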
# [6] = molecular target: Cytochrome P450 3A4 (Homo sapiens) (UniProt P08684); test: qHTS Assay for Activators of Cytochrome P450 3A4 (AID 885); further: nearly all actives have a fitted effect of over 65% in size
# In short: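 CYP3A4 activity: Luciferin-PPXE O-dealkylation, 25uM substrate, 200mM KPO4, RT throughout. Read-out is luciferase luminescence; higher values reflect activation.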
# [7] = molecular target: Guanine nucleotide-binding protein G(i) subunit alpha-1 (Homo sapiens) (UniProt P63096); test: qHTS Assay for Inhibitors of RGS12 GoLoco Motif Activity (Green Fluorophore) (AID 879);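 further: negative values mean loss of peptide binding seen as reduced polarization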
# In short: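 A drop in FITC polarization marked displacement of the FITC-tagged RGS12 GoLoco peptide (10 nM) from Gαi1 (50 nM). Compounds were incubated 10 min at room temperature in Tris pH 7.5 buffer containing 150 mM NaCl, 0.1 mM GDP and 0.05% NP40; unlabeled peptide titration served as control.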
# [8] = qHTS Assay for Identification of Small Molecule Antagonists for NFkB Signaling Pathway (AID 895; active means well fitted inhibition curve with a large enough effect in the signal ratio, with a control signal flat, not every such curve was filed as active; the % refers to the signal ratio; further: potency means the concentration at half of the fitted maximal effect)
# In short: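 ME-180 NFkB-bla cells (beta-lactamase under NFkB response element), plated overnight, treated with compound then 10 pM TNF alpha (about EC50) for 5 hrs at 37 C. LiveBLAzer FRET read at 460/530 nm emission, 405 nm excitation.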
# [9] = molecular target: Cytochrome P450 2C19 (Homo sapiens) (UniProt P33261); test: qHTS Assay for Inhibitors and Substrates of Cytochrome P450 2C19 (AID 899); further: nearly all actives have a fitted effect of over 60% in size; further: potency means the concentration at half of the fitted maximal effect
# In short: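 5 nM human CYP2C19 with 10uM Luciferin-H EGE (at KM) in 50mM KPO4, compound preincubated 10 min at 37C, then NADPH regeneration for 60 min at 37C. Luciferin read by luminescence after detection reagent; normalized to 57uM ketoconazole as full inhibition.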
# [10] = qHTS Assay for Identification of Small Molecule Agonists for Hypoxia Response Element Signaling Pathway (AID 914; active means well fitted activation curve with a large enough effect in the signal ratio, with a control signal flat, not every such curve was filed as active; the % refers to the signal ratio); conditions: ME-180 (cervical carcinoma) HRE-bla reporter, beta-lactamase ratio, CoCl2, 17 h; hits give high values
# In short: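 AC50 values come from titration-series %Activity, taken as the 460/530nm ratio of CCF4 fluorescence (excitation 405nm). CellSensor HRE-bla ME-180 cells were treated 17 hours at 37 C with compound plus an EC50 level of CoCl2.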
# Cytochrome P450 2D6 (Homo sapiens), sequence (P10635 whole entry, looked up): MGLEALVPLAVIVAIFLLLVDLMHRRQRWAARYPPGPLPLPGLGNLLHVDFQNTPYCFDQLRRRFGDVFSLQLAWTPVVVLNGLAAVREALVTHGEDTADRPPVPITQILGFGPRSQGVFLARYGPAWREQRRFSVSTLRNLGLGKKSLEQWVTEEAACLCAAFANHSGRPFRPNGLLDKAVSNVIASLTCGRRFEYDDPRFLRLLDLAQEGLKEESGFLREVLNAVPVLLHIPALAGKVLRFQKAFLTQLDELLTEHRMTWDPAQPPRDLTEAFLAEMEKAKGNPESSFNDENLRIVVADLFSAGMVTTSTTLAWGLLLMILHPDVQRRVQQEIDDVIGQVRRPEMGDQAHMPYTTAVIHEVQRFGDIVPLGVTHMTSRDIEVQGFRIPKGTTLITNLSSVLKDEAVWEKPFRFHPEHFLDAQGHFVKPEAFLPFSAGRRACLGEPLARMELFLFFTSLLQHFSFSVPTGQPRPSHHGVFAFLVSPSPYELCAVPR
# Cytochrome P450 2C19 (Homo sapiens), sequence (P33261 whole entry, looked up): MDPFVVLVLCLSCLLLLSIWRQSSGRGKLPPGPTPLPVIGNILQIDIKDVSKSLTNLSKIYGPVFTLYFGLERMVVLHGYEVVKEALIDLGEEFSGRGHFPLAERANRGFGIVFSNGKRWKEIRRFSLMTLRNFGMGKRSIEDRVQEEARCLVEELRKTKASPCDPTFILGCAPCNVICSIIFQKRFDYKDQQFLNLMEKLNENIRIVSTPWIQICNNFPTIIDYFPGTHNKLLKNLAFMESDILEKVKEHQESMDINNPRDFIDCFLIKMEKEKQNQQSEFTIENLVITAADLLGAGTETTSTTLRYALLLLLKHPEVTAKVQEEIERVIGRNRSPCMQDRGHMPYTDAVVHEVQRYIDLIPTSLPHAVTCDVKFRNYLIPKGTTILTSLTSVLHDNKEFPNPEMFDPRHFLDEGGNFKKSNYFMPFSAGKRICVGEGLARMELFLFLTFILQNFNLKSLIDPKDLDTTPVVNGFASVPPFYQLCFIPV
# Guanine nucleotide-binding protein G(i) subunit alpha-1 (Homo sapiens), sequence (P63096 whole entry, looked up): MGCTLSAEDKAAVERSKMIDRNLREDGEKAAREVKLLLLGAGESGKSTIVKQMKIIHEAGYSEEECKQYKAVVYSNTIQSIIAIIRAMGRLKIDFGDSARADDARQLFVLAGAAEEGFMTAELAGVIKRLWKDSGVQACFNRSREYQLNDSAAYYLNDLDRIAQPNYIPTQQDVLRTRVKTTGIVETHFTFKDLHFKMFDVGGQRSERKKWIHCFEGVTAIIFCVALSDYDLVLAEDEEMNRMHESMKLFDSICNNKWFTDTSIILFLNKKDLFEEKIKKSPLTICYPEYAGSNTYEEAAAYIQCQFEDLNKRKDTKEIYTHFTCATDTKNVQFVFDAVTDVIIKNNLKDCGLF
# Cytochrome P450 3A4 (Homo sapiens), sequence (P08684 whole entry, looked up): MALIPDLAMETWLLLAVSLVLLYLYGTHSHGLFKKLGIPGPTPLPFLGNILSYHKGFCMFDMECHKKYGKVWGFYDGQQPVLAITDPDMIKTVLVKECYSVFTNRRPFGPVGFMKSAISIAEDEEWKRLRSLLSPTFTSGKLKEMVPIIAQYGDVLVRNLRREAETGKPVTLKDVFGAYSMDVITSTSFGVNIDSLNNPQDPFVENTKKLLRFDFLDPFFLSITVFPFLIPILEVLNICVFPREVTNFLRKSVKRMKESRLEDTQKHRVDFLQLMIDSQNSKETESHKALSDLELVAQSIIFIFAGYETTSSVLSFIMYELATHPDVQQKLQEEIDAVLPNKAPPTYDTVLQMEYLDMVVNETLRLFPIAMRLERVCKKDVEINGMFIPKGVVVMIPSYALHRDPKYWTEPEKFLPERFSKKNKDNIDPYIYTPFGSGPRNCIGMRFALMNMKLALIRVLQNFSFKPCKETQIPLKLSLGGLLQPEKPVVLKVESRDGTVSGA
# Cytochrome P450 2C9 (Homo sapiens), sequence (P11712 whole entry, looked up): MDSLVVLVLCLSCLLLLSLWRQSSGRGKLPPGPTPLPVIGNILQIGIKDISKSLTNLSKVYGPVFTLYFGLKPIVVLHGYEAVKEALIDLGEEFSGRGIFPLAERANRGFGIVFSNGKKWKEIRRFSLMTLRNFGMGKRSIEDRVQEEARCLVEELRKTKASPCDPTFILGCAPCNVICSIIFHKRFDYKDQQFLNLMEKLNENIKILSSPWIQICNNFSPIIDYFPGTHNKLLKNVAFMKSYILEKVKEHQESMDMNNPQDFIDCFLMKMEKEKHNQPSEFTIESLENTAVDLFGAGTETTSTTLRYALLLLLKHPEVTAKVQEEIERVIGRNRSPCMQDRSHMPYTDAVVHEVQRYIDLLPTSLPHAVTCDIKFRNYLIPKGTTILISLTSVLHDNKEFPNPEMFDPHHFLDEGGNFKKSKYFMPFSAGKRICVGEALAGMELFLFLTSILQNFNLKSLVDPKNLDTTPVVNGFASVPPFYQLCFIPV
smiles,measurement,setting,value
COc1ccc2c(c1)c(CC(=O)OCC(=O)O)c(C)n2C(=O)c1ccc(Cl)cc1,outcome,[1],inactive
same,Potency,[2],inactive
CCOC(=O)c1ccc(OC(=O)CCCCCN=C(N)N)cc1,outcome,[3],inactive
same,Potency,[4],0.316 µM (active)
Nc1ccc(S(=O)(=O)Nc2ccccn2)cc1,outcome,[1],inactive
same,Potency,[2],inactive
CN(C)c1ccc(C(=C2C=CC(=[N+](C)C)C=C2)c2ccc(N(C)C)cc2)cc1,Potency,[5],31.6 µM (active)
same,outcome,[6],inactive
same,Potency,[2],inactive
CC1=NN(c2ccccc2)C(=O)C1,Potency,[5],inactive
same,outcome,[6],inactive
same,Potency,[2],inactive
O=C(O)c1cc(=O)[nH]c(=O)[nH]1,Potency,[5],inactive
same,outcome,[1],inactive
COc1cc2ncnc(Nc3cccc(Cl)c3)c2cc1OC,outcome,[7],inactive
same,Potency,[8],15.8 µM (active)
NC(=O)c1cccc(N)c1,outcome,[7],inactive
same,outcome,[3],inactive
same,Potency,[4],inactive
same,Potency,[8],inactive
same,Potency,[9],inactive
N=C(N)c1ccc(OCCCCCOc2ccc(C(=N)N)cc2)cc1,Potency,[5],inactive
same,Potency,[2],inactive
same,activation,[10],3.68%
CCc1c2c(nc3ccc(OC(=O)N4CCC(N5CCCCC5)CC4)cc13)-c1cc3c(c(=O)n1C2)COC(=O)[C@]3(O)CC,outcome,[1],inactive
CC(C)(C)NC(=O)[C@H]1CC[C@H]2[C@@H]3CC[C@H]4NC(=O)C=C[C@]4(C)[C@H]3CC[C@]12C,outcome,[7],inactive
NNC(=O)c1ccncc1,Potency,[5],inactive
same,outcome,[6],inactive
same,Potency,[2],inactive
CC(=O)[C@H]1CC[C@H]2[C@@H]3CCC4=CC(=O)CC[C@]4(C)[C@H]3CC[C@]12C,Potency,[5],inactive
same,outcome,[7],inactive
same,outcome,[1],inactive
O=c1oc2c(O)c(O)cc3c(=O)oc4c(O)c(O)cc1c4c23,outcome,[1],inactive
same,Potency,[4],inactive
same,Potency,[9],31.6 µM (active)
same,Potency,[2],inactive
CC(=O)CC(c1ccccc1)c1c(O)c2ccccc2oc1=O (stereo not given),outcome,[1],inactive
same,Potency,[2],inactive
Cc1ccnc2c1NC(=O)c1cccnc1N2C1CC1,Potency,[5],inactive
same,outcome,[1],inactive
CC1=CC(=O)c2ccccc2C1=O,Potency,[4],7.94 µM (active)
same,Potency,[9],2.51 µM (active)
CCCOc1ccc(C(=O)OCCN(CC)CC)cc1N,Potency,[9],inactive
CNNCc1ccc(C(=O)NC(C)C)cc1,activation,[10],9.99%
COc1cnc(NS(=O)(=O)c2ccc(N)cc2)nc1,activation,[10],5.32%
